From PubChem BioAssay (Tox21)
A number with no mark means an inactive call. Activity calls are given as the source filed them. The call rests on the fitted dose curve; in most records, active means well fitted curve in the direction sought with a large enough effect in the repeat runs; inconclusive means weak or mixed curves; inactive means flat fitted curve, though single readings scatter. Non-standard residues stand in square brackets, D forms with d. Residues, ends and D or L forms follow the SMILES beside them. *: point of attachment. Sta = CC(C)C[C@H](N)[C@@H](O)CC(=O)O; Isovaleryl = CC(C)CC(=O)*

assay: qHTS assay to test for compound auto fluorescence at 590 nm (red) in HepG2 cell free culture (AID 720684); conditions: cell-free medium autofluorescence, red 540/590 nm; series mostly up to 91.3 µM; fluorescence, % of Rose Bengal: at the top concentration
Text: U.S. Tox21 Program National Center for Advancing Translational Sciences [NCATS] NIH Chemical Genomics Center [NCGC] U.S. Environmental Protection Agency [EPA] National Institutes of Environmental Health Sciences [NIEHS] National Toxicology Program [NTP] U.S. Food and Drug Administration [FDA] Tox21 Assay Overview: Compound auto fluorescence often interferes with screening of the compound library against various biological targets and signaling pathways. Some of these compounds may have fluorophoric properties. Such properties may interfere with the assay outputs resulting in false positives and/or negatives. To decrease such complications and ensure the compound activities are relevant in terms of biological response, the Tox21 10K compound library was screened for auto fluorescence. From the fluorophores used as reporter signals in our screening assays, the auto fluorescence equivalencies of compounds against three fluorophores have been evaluated: Triamterene, Fluorescein and Rose Bengal sodium for blue, green and red fluorescence, respectively. The fluorescence intensities were measured using Excitation/Emission wavelengths at 405/460nm, 485/535nm and 540/590nm for blue, green and red labels, respectively. This assay includes the red fluorescence data.
Tox21 Assay Protocol Summary: 5 uL of culture medium (MEM containing 10% FBS) per well was dispensed into black wall/clear bottom 1536-well plates using a Multidrop Combi Dispenser (ThermoFisher Scientific, Waltham, MA). After 23 nL compound or DMSO vehicle was transferred into assay plate by a pintool work station (Kalypsys, San Diego, CA), fluorescence intensities in the assay plates were measured by an Envision (PerkinElmer, Shelton, CT) plate reader using three labels for measuring blue, green and red fluorescence at […] 460, 535 and 590nm respectively.
On the % scale 0 is the no-effect control and ±100 the full control effect.

SMILES	fluorescence, % of Rose Bengal	outcome
CCCCNCC	0.116%	–
O=CN1CCCCC1	0.0695%	–
COc1ccc(Cl)cc1C	0.144% [at 95.7 µM]	–
COc1cnc(NS(=O)(=O)c2ccc(N)cc2)nc1	0.414% [at 18.6 µM]	–
CC/C=C\CCOC(=O)c1ccccc1	0.176%	–
C[C@]12C=CC(=O)C=C1[C@@H](F)C[C@@H]1[C@@H]2[C@@H](O)C[C@@]2(C)[C@H]1CC[C@]2(O)C(=O)CO	–	inactive
C/C=C/C(=O)CCCC	0.0347%	–
CCN1CCN(C(=O)N[C@@H](C(=O)N[C@@H]2C(=O)N3C(C(=O)O)=C(CSc4nnnn4C)CS[C@H]23)c2ccc(O)cc2)C(=O)C1=O	-0.224% [at 46 µM]	–
NCC1CCC(C(=O)Oc2ccc(CCC(=O)O)cc2)CC1 (stereo not given)	-0.0411% [at 46 µM]	–
COc1ccc2cc(CCC(C)=O)ccc2c1	-0.0935% [at 18.6 µM]	–
CC(=O)c1c(C)cc(C(C)(C)C)cc1C	-0.0276%	–
COC(C)(C)CC(C)=O	-0.0166%	–
COc1cc(C(=O)NC2CCCNC2)cc(OC)c1OC (stereo not given)	0.0425% [at 46 µM]	–
C/C=C(\C)C=O	0.0062%	–
O=Cc1ccccc1S(=O)(=O)O	-0.0587%	–
C[n+]1ccccc1/C=N/O	-0.356% [at 18.6 µM]	–
CCOC(=O)CC(C(C)=O)C(C)=O	-0.0735%	–
CC(C)(C)c1ccc(N)cc1	0%	–
O=Cc1ccc(C(=O)O)cc1	-0.0435% [at 95.7 µM]	–
CCN1CCN(C(=O)N[C@@H](C(=O)N[C@@H]2C(=O)N3[C@@H]2SC(C)(C)[C@H]3C(=O)O)c2ccccc2)C(=O)C1=O	-0.178% [at 46 µM]	–

SMILES	fluorescence, % of Rose Bengal	outcome
CCc1ccc(CC)cc1	0.0173%	–
O=S(=O)(O)CC(O)CCl (stereo not given)	0.15%	–
CC(C)(O)CCCC1=CCC(C=O)CC1 (stereo not given)	0.237% [at 95.7 µM]	–
O=S(=O)(O)c1cc(I)c(O)c2ncccc12	-0.124% [at 46 µM]	–
O=C(O)/C=C(\CC(=O)O)C(=O)O	-0.138% [at 46 µM]	–
CC(C)(C)C(=O)NCCCC(=O)O	-0.143% [at 46 µM]	–
CCCCCCCCCCCBr	0.0951% [at 46 µM]	–
CCCCN1C(=O)c2ccccc2C1=O	0.0746% [at 95.7 µM]	–
Cc1ccc(S(=O)(=O)NC(=O)NN2CC3CCCC3C2)cc1 (stereo not given)	0.0439% [at 18.6 µM]	–
CC(C)CC(=O)N[C@H](C(=O)N[C@H](C(=O)N[C@@H](CC(C)C)[C@@H](O)CC(=O)N[C@@H](C)C(=O)N[C@@H](CC(C)C)[C@@H](O)CC(=O)O)C(C)C)C(C)C (Isovaleryl-VV[Sta]A[Sta]-OH)	0.0069% [at 46 µM]	–
CCCCCCCCC1CO1 (stereo not given)	0.0764% [at 95.7 µM]	–
N#Cc1ccccc1C#N	-0.0142%	–
CC/C=C/CCCCCCCCCCOC(C)=O	-0.0533%	–
CCCCCCCOC(C)=O	0.0895%	–
C=CCCCCCCCCCCCCCC	0.0019% [at 18.6 µM]	–
CNC(C)=O	-0.0219%	–
CCCOc1ccc(C(=O)OCCN(CC)CC)cc1N	-0.264% [at 46 µM]	–
C=CC(=O)OCC[N+](C)(C)C	0.0074%	–
O=c1[nH]c(=O)c2cn[nH]c2[nH]1	-0.156%	–
Cc1nc2ccc(Cl)cc2[nH]1	-0.19%	–
